Test system: EPHB4
Settings: concentration: 1 μM,replicates: in singlicate; n = 1
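Note: KINOMEscan kinase panel screen.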

| SMILES | %Inh [%] |
| --- | --- |
| CCN(CC)CCOc1ccc(Nc2ncc3cc(-c4c(Cl)cccc4Cl)c(=O)n(C)c3n2)cc1 [SB-601273] | 100 |
| Cc1cc(C(=O)Nc2ccc(Oc3ccc4nc(NC(=O)C5CC5)cn4n3)cc2)nn1-c1ccccc1 | 37 |
| Cl.Oc1cc(-c2nc(-c3ccccc3)[nH]c2-c2ccncc2)ccc1Cl [SB-386023] | 30 |
| CNC(=O)c1ccccc1Sc1ccc2c(/C=C/c3ccccn3)n[nH]c2c1 | 0 |
| Cc1ccc2c(-c3ccncc3)c(-c3ccc(F)cc3)nn2c1.Cl [GW461484] | 0 |
| CN(C)CC(O)COc1ccc(Nc2nccc(-c3cnn4nc(N5CCOCC5)ccc34)n2)cc1 (stereo not drawn) [GW767488] | 95.4 |
| Cl.Cl.Nc1nc(-c2ccc3c(N)n[nH]c3c2)cc(N2CCCC(NC(=O)c3ccccc3)C2)n1 (stereo not drawn) [GSK2286775] | 3 |
| CCn1c(-c2nonc2N)nc2c(C#CC(C)(C)O)nc(OCCN)cc21.Cl.Cl [GSK902056] | 20 |
| CC(C)Nc1cc(-c2ccc3c(N)n[nH]c3c2)nc(N)n1 [GSK2221681] | 0 |
| Cl.Cl.NC[C@H](CC1CCCCC1)NC(=O)c1cc(Br)c(-c2ccnc3[nH]ccc23)s1 [GSK1581427] | 10 |
| Cc1ccc(-n2nc(C(C)(C)C)cc2NC(=O)Nc2ccc(OCCN3CCOCC3)c3ccccc23)cc1 [GW839464] | 31 |
| Nc1nc(Nc2ccccc2)cc(-c2ccc3c(N)n[nH]c3c2)n1 [GSK2225749] | 0 |
| C[C@@H]1CCN(C(=O)CC#N)C[C@@H]1N(C)c1ncnc2[nH]ccc12 | 0 |
| C=CC(=O)Nc1cc2c(Nc3ccc(F)c(Cl)c3)ncnc2cc1OCCCN1CCOCC1 [GW781483] | 24 |
| CCN(CC)CCCCNc1ncc2cc(-c3c(Cl)cccc3Cl)c(NC(=O)NC(C)(C)C)nc2n1 | 92.6 |
| CC(C)N1C(=O)Cc2cc(Nc3ncc(C(F)(F)F)c(NCc4cccc(S(C)(=O)=O)c4)n3)ccc21 | 0 |
| Cl.Cl.NC[C@H](Cc1ccc(C(F)(F)F)cc1)NC(=O)c1cc(Br)c(-c2ccnc3[nH]ccc23)s1 [GSK1487252] | 14 |
| Cc1n[nH]c2ccc(-c3cc(OC[C@@H](N)Cc4ccccc4)cnc3-c3ccoc3)cc12.O=C(O)C(F)(F)F.O=C(O)C(F)(F)F [GSK507358] | 8 |
| Cc1cc2cn[nH]c2cc1-c1cccc2c(N)c(C(N)=O)nnc12 | 0 |
| COc1ccc(C[C@@H](CN)NC(=O)c2cc(Br)c(-c3ccnc4[nH]ccc34)s2)cc1.Cl.Cl [GSK1389063] | 32 |
| O=C(NCCNc1ccnc(NCc2ccc(F)cc2)n1)c1cc2ccccc2s1 [GSK1379944] | 16 |
| C[C@H]1Oc2cc(cnc2N)-c2c(nn(C)c2C#N)CN(C)C(=O)c2ccc(F)cc21 | 35 |
| O=C(NCCCN1CCOC1=O)c1cnc(NCc2cc(Cl)ccc2Cl)nc1NC1CCCC1 | 16 |
| NC(=O)c1cc(-c2ccccc2)cc2c(C3CCNCC3)c[nH]c12 [GSK301362] | 1 |
| CN(C)CCOc1ccc(-c2cc(-c3c[nH]nc3-c3ccccn3)ccn2)cc1 [GW835314] | 8 |
| C[C@@H](Oc1cc(-c2cnn(C3CCNCC3)c2)cnc1N)c1c(Cl)ccc(F)c1Cl | 52 |
| Cc1occc1-c1nc(N)c(OC[C@@H](N)Cc2c[nH]c3ccccc23)cc1-c1cc2c(C)n[nH]c2cn1 [GSK1660450] | 11 |

Test system: EPHB6
Settings: concentration: 1 μM,replicates: in singlicate; n = 1

| SMILES | %Inh [%] |
| --- | --- |
| CCN(CC)CCOc1ccc(Nc2ncc3cc(-c4c(Cl)cccc4Cl)c(=O)n(C)c3n2)cc1 [SB-601273] | 98.9 |
| Cc1cc(C(=O)Nc2ccc(Oc3ccc4nc(NC(=O)C5CC5)cn4n3)cc2)nn1-c1ccccc1 | 89 |
| Cl.Oc1cc(-c2nc(-c3ccccc3)[nH]c2-c2ccncc2)ccc1Cl [SB-386023] | 14 |
| CNC(=O)c1ccccc1Sc1ccc2c(/C=C/c3ccccn3)n[nH]c2c1 | 80 |
| Cc1ccc2c(-c3ccncc3)c(-c3ccc(F)cc3)nn2c1.Cl [GW461484] | 27 |
| CN(C)CC(O)COc1ccc(Nc2nccc(-c3cnn4nc(N5CCOCC5)ccc34)n2)cc1 (stereo not drawn) [GW767488] | 73 |
| Cl.Cl.Nc1nc(-c2ccc3c(N)n[nH]c3c2)cc(N2CCCC(NC(=O)c3ccccc3)C2)n1 (stereo not drawn) [GSK2286775] | 26 |
| CCn1c(-c2nonc2N)nc2c(C#CC(C)(C)O)nc(OCCN)cc21.Cl.Cl [GSK902056] | 0 |
| CC(C)Nc1cc(-c2ccc3c(N)n[nH]c3c2)nc(N)n1 [GSK2221681] | 0 |
| Cl.Cl.NC[C@H](CC1CCCCC1)NC(=O)c1cc(Br)c(-c2ccnc3[nH]ccc23)s1 [GSK1581427] | 10 |
| Cc1ccc(-n2nc(C(C)(C)C)cc2NC(=O)Nc2ccc(OCCN3CCOCC3)c3ccccc23)cc1 [GW839464] | 0 |
| Nc1nc(Nc2ccccc2)cc(-c2ccc3c(N)n[nH]c3c2)n1 [GSK2225749] | 0 |
| C[C@@H]1CCN(C(=O)CC#N)C[C@@H]1N(C)c1ncnc2[nH]ccc12 | 10 |
| C=CC(=O)Nc1cc2c(Nc3ccc(F)c(Cl)c3)ncnc2cc1OCCCN1CCOCC1 [GW781483] | 52 |
| CCN(CC)CCCCNc1ncc2cc(-c3c(Cl)cccc3Cl)c(NC(=O)NC(C)(C)C)nc2n1 | 98.9 |
| CC(C)N1C(=O)Cc2cc(Nc3ncc(C(F)(F)F)c(NCc4cccc(S(C)(=O)=O)c4)n3)ccc21 | 49 |
| Cl.Cl.NC[C@H](Cc1ccc(C(F)(F)F)cc1)NC(=O)c1cc(Br)c(-c2ccnc3[nH]ccc23)s1 [GSK1487252] | 12 |
| Cc1n[nH]c2ccc(-c3cc(OC[C@@H](N)Cc4ccccc4)cnc3-c3ccoc3)cc12.O=C(O)C(F)(F)F.O=C(O)C(F)(F)F [GSK507358] | 8 |
| Cc1cc2cn[nH]c2cc1-c1cccc2c(N)c(C(N)=O)nnc12 | 64 |
| COc1ccc(C[C@@H](CN)NC(=O)c2cc(Br)c(-c3ccnc4[nH]ccc34)s2)cc1.Cl.Cl [GSK1389063] | 35 |
| O=C(NCCNc1ccnc(NCc2ccc(F)cc2)n1)c1cc2ccccc2s1 [GSK1379944] | 18 |
| C[C@H]1Oc2cc(cnc2N)-c2c(nn(C)c2C#N)CN(C)C(=O)c2ccc(F)cc21 | 82 |
| O=C(NCCCN1CCOC1=O)c1cnc(NCc2cc(Cl)ccc2Cl)nc1NC1CCCC1 | 19 |
| NC(=O)c1cc(-c2ccccc2)cc2c(C3CCNCC3)c[nH]c12 [GSK301362] | 16 |
| CN(C)CCOc1ccc(-c2cc(-c3c[nH]nc3-c3ccccn3)ccn2)cc1 [GW835314] | 8 |
| C[C@@H](Oc1cc(-c2cnn(C3CCNCC3)c2)cnc1N)c1c(Cl)ccc(F)c1Cl | 99.6 |
| Cc1occc1-c1nc(N)c(OC[C@@H](N)Cc2c[nH]c3ccccc23)cc1-c1cc2c(C)n[nH]c2cn1 [GSK1660450] | 0 |
